# TDP1 cell noCPT: qHTS for Inhibitors of human tyrosyl-DNA phosphodiesterase 1 (TDP1): qHTS in cells in absence of CPT | DT40 Tdp1-/- hTDP1 cells, no CPT, ATP luminescence, 48 h | Potency, µM (titrated, usually from 46.2 µM), for the others: at the top dose activity change, negative = growth inhibition, actives largely listed as inhibitors | hit rate 15% among 420,000 | AID 686978, 2013; note: potency is the fitted concentration of half-maximal effect; nearly all actives have a fitted effect of over 55% in size
#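 Readout: luminescence from CellTiter-Glo after 30 min in the dark at RT. Cells: DT40 Tdp1-/- with stable hTDP1, 400/well. Exposure: compounds alone, ≥48 hr, 37 °C.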
# HT1080 IDH1KD tx: HT-1080 IDH1 knockdown cell toxicity (counter line). Potency, µM (doses to about 46.1 µM), for the others: at the top dose activity, negative = toxicity, actives largely listed as cytotoxic. hit rate 2% among 360,000. HT-1080 IDH1 knockdown viability, ATP luminescence, 48 h;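 note: potency is the fitted concentration of half-maximal effect; 0% = DMSO wells and -100% = cell-free medium wells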
#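 Cytotoxicity counter-line: IDH1KD HT-1080, 48 h, CellTiter-Glo. Curves classed by r2, magnitude and activity.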
# DT40 TDP1 CPT: DT40-hTDP1 cell growth loss with CPT; chicken DT40 Tdp1-/-;hTDP1 cells + 20 nM CPT, ATP luminescence, 48 h; Potency, µM (titrated, usually from 46.2 µM), without a hit: at the highest dose activity change, negative = growth inhibition, usual class: inhibitors; hit rate 12% among 420,000; note: potency is the fitted concentration of half-maximal effect; nearly all actives have a fitted effect of over 55% in size
#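 Chicken DT40 Tdp1-/- cells stably complemented with human TDP1 were seeded at 400 cells/well in medium containing 20 nM camptothecin, exposed to pin-transferred compounds, and grown at 37 °C for at least 48 hr. Viability was read as ATP luminescence.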
# IL1B secr inh: inflammasome signaling inhibition, IL-1 beta readout; hit rate 4.7% among 360,000; AID 743279; THP-1 LPS/ATP IL-1B secretion, AlphaLISA, 16 h; active compounds read low; activity change, % at 57.5 µM; in the data active = activity change below about -50%; inconclusive = mostly about -30% to -49%
#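 Secreted IL-1B measured by AlphaLISA bead assay after 16 h compound exposure of THP-1 cells; compounds (final up to 57.5 uM) added 1 h before LPS (250 ng/mL) and ATP (1.25 mM) stimulation; lower signal means less secretion.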
# HT1080-NT tox: kills 2HG-producing HT-1080-NT fibrosarcoma cells. HT-1080-NT fibrosarcoma viability, CellTiter-Glo ATP luminescence, 48 h. Potency, µM (titrated, usually from 46.1 µM), inactives show at the highest dose activity, negative = less viability, actives largely listed as cytotoxic. hit rate 1.6% among 360,000;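 note: NT is the 2HG producing partner of a matched IDH1 knockdown line; potency is the fitted concentration of half-maximal effect; 0% = DMSO-treated cells and -100% = media-only wells without cells; nearly all actives have a fitted effect of over 55% in size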
#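 Compounds were tested in concentration-response format on HT-1080-NT cells for 48 hours at 37 degrees C. Cell viability came from CellTiter-Glo luminescence; curves were classified by r2, response magnitude and activity.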
# Starred values were filed as active, the others as inactive; i = inactive; ? = inconclusive; . = no result shown; [ ] = dose if it differs, or a comment. Hits are enriched below; roughly 19% of the tested compounds scored in any of these assays. Unless noted, calls come from the whole dose curve; as a rule, active = well fitted curve in the direction sought with a large enough effect; inconclusive = small, poorly fitted or top-dose-only effect, or another doubt; inactive = no such curve, though single readings can be large; an effect the other way counts as inactive or inconclusive. Unless noted, % is set by controls: 0 for no effect and ±100 for the full control effect.
SMILES,TDP1 cell noCPT,HT1080 IDH1KD tx,DT40 TDP1 CPT,IL1B secr inh,HT1080-NT tox
CN1C(C(=O)NCc2cccc(Br)c2)CC2Cn3c(nc4cc(Cl)c(Cl)cc43)C21 (stereo not given),?,-2.1%,-27.2%,-7.7,-0.1%
O=C(Cn1nnc(-c2cccs2)n1)NNC(=O)c1ccccc1Cl,-14.0%,7.3%,15.1%,42.5,9.0%
CCn1nc(C)c(CNC(=O)c2ccc(OC3CCN(Cc4ccccn4)CC3)cc2)c1C,2.91µM*,-25.9%,6.51µM*,22.7,?
COC1=C(Nc2ccc(C)cc2)C(=O)c2ccccc2C1=O,16.4µM*,-15.0%,?,-76.5*,-19.7%
O=C(c1cccc(S(=O)(=O)N2CCCC2)c1)N1CCCC(C(F)(F)F)C1 (stereo not given),-17.1%,7.7%,-20.7%,2.7,14.3%
Cc1cc(C(=O)Nc2c(F)c(F)c(F)c(F)c2F)n(-c2ccccc2)n1,-5.4%,13.0%,?,18.3,15.3%
COC(=O)c1ccc(N2CCOCC2)c(NC(=O)Nc2cccc(OC)c2)c1,-15.5%,-1.1%,-19.0%,24.8,-7.1%
CC(=O)NS(=O)(=O)c1ccc(NC(=O)C(C)NS(=O)(=O)/C=C/c2ccccc2)cc1 (stereo not given),1.3%,-0.4%,5.1%,-5.4,0.0%
Cc1ccc2nc(-c3cccnc3)cc(C(=O)N3CCN(c4ccc([N+](=O)[O-])cc4)CC3)c2c1,18.4µM*,1.8%,16.4µM*,9.8,-0.1%
CC(C)CCNC(=O)C(c1ccc(O)cc1)N(C(=O)C1COc2ccccc2O1)c1cccc(O)c1 (stereo not given),20.6µM*,?,?,-76.3*,-13.3%
COc1cccc(NC(=O)[C@H](C)NC(=O)C2CCN(S(=O)(=O)c3ccc(C)cc3)CC2)c1,-6.3%,-24.2%,-0.6%,-2.0,-8.8%
CCCn1c2ccccc2c2cnn(CC(=O)NCCCOC)c(=O)c21,-14.4%,-1.0%,-2.8%,13.3,0.7%
CCCS(=O)(=O)c1c(S(=O)(=O)CCC)c2cc(-c3ccncc3)ccn2c1C(=O)OC,?,-12.9%,?,-68.9*,-18.6%
CCCC(=O)NCC(c1cccs1)S(=O)(=O)c1ccc(Cl)cc1 (stereo not given),-20.6%,5.5%,?,18.9,-5.3%
CCOC(=O)C1=C(NC(=S)NC(=O)c2ccccc2)c2ccccc2CC1(C)CC (stereo not given),?,?,-93.1%,-56.3*,-7.7%
CC1CCCCC1NC(=O)COC(=O)c1ccc2c(c1Cl)C(=O)c1ccccc1C2=O (stereo not given),4.3%,23.1%,-3.8%,18.8,25.3%
O=[N+]([O-])c1ccc(O)c(C=Nc2cccc3ccccc23)c1,-14.6%,-12.3%,16.3%,18.6,-0.7%
COc1ccccc1NC(=O)c1ccc(NC(=O)c2ccco2)cc1,16.4µM*,-1.9%,?,-74.6*,-5.6%
Cc1ccc2oc(Nc3nc(-c4ccccc4)cc(=O)[nH]3)nc2c1,4.61µM*,?,3.26µM*,.,-3.7%
CSc1ccccc1OCc1cc(C(=O)N(C)Cc2nonc2C)no1,?,0.2%,?,?,-9.8%
Nc1nc2c(Cl)ccc(Cl)c2s1,-13.9%,-8.6%,5.3%,0.4,-0.6%
CCOC(=O)N1CCC(NC(=O)c2cc3c(-c4ccc(OC)c(OC)c4)nn(C)c3s2)CC1,20.6µM*,-1.5%,?,-8.5,-5.2%
C=CCN(C(=O)C1CC(=O)N(C2CCCC2)C1)c1nc(-c2ccc(S(C)(=O)=O)cc2)cs1 (stereo not given),14.6µM*,-15.3%,14.6µM*,0.0,-19.2%
COc1ccc(NC(=O)c2ccc(C(=O)c3ccccc3)o2)cc1,2.06µM*,-8.4%,?,-21.2,-6.5%
O=C(O)c1ccc2c(c1)N(Cc1ccc(F)cc1)C(=O)c1ccccc1S2,-19.3%,8.3%,-0.5%,6.1,-9.4%
SMILES,TDP1 cell noCPT,HT1080 IDH1KD tx,DT40 TDP1 CPT,IL1B secr inh,HT1080-NT tox
O=C(OCC(=O)N1CCCc2ccccc21)c1cccc(S(=O)(=O)N2CCc3ccccc32)c1,?,4.6%,?,21.8,10.9%
CCc1nc2ccc(C(=O)NCCCN3CCN(c4ccccc4F)CC3)cc2nc1CC,23.1µM*,?,?,-22.8,-5.0%
Nc1ncnc2c(C3OC(CO)C(O)C3O)c[nH]c12 (stereo not given),0.146µM*,0.146µM*,0.164µM*,-103.6*,0.231µM*
CCN(Cc1ccccc1)C(c1ccc(Cl)cc1)c1nnnn1C(C)(C)C (stereo not given),?,-0.3%,25.9µM*,0.0,-3.1%
Cc1cccc2c1-c1sc(C(=O)N3CCCCC3)cc1CO2,?,-13.5%,?,-27.9,-0.4%
Cc1cc2c(n1-c1ccc(Cl)cc1)CC(C)(C)CC2=O,0.8%,-3.9%,?,14.2,12.1%
O=C(Cn1cnc2ccccc2c1=O)NCCC(=O)Nc1ccc(F)cc1,5.8%,5.7%,7.8%,30.0,7.6%
COc1ccc(Cl)cc1NC(=O)c1c(NCc2cccnc2)sc2c1CCCC2,14.6µM*,.,23.1µM*,.,.
COC(=O)c1c(C)[nH]c(C(=O)OCC(=O)c2c(N)n(CC(C)C)c(=O)n(C)c2=O)c1C,14.6µM*,-12.6%,?,?,-17.3%
Cn1c(=O)cc(OCC(=O)N2CCN(c3cccc(C(F)(F)F)c3)CC2)c2ccccc21,14.6µM*,-5.0%,20.6µM*,25.5,8.1%
CC(C)CN1CCC2(CC1)CCN(C(=O)c1cnccn1)CC2,-3.9%,.,9.4%,.,.
COC(=O)c1cc(CSc2nc3ccccc3c(=O)n2C)oc1C,?,?,?,28.4,-27.6%
O=C1C2C3C=CC(O3)C2C(=O)N1Nc1ccccc1 (stereo not given),-5.1%,-11.1%,-5.7%,11.8,1.2%
Cc1cccc(C(=O)NCc2nc(-c3cccc(NC(=O)C4CCCN(C)C4)c3)oc2C)n1 (stereo not given),?,.,8.5%[9.04 µM],.,.
Cc1nn(C(C)C(=O)NC2CCC(C)CC2)c(=O)c2cc3sccc3n12 (stereo not given),?,.,14.6µM*,.,.
O=C(NCCN1C(=O)S/C(=C\c2cccnc2)C1=O)c1cc(S(=O)(=O)N2CCOCC2)ccc1F,18.4µM*,-3.8%,?,0.0,-0.4%
CCN(CC)C(=O)c1sc2c(c1C)c(=O)n(-c1ccccc1)c(=O)n2CC(=O)N(CC)c1cccc(C)c1,-19.4%,.,?,.,.
Cc1cc(C)nc(Sc2nc(C)nc3c2oc2ccccc23)n1,23.1µM*,?,?,?,?
CCNC(=O)C1CCCN(C(=O)c2cccc(Cl)c2)CC1 (stereo not given),1.2%,8.5%,-8.7%,31.0,22.9%
O=C(NC1CCCCCC1)c1c(F)c(F)c(F)c(F)c1F,-13.7%,7.2%,0.3%,-90.8*,5.4%
COC(=O)[C@@]12C[C@@H](CC(=O)NCCCN3CCCC3=O)C(=O)N(Cc3cccc4ccccc34)C1=CCC(C)(C)C2,?,-15.0%,?,-24.1,-19.4%
CN(C(=O)c1cc2c(s1)-c1ccc(Cl)cc1SC2)c1cccc(C(F)(F)F)c1,16.4µM*,.,14.6µM*,.,.
O=C1NC(c2ccccc2)=C(c2ccc3ccccc3n2)C(c2ccc(F)cc2)N1 (stereo not given),?,-15.9%,?,-22.9,-15.2%

# From PubChem
